Measurements: PubChem BioAssay

What was measured:
[1] = target: Tumor necrosis factor receptor superfamily member 10B (Homo sapiens) (UniProt O14763); assay: caspase-8 TRAIL sensitization, hit retest, confirmation, cell-based, NB7+caspase-8, with/without TRAIL, luminescence panel (AID 651596); conditions: NB7 neuroblastoma + caspase-8, TRAIL sensitization, luminescence viability, with TRAIL, mean of runs, at 10 µM, stronger effect = higher value
[2] = as above; conditions: NB7 neuroblastoma + caspase-8, without TRAIL, luminescence viability, without TRAIL, mean of runs, at 10 µM

Chain of Tumor necrosis factor receptor superfamily member 10B (Homo sapiens) (O14763 whole entry, looked up): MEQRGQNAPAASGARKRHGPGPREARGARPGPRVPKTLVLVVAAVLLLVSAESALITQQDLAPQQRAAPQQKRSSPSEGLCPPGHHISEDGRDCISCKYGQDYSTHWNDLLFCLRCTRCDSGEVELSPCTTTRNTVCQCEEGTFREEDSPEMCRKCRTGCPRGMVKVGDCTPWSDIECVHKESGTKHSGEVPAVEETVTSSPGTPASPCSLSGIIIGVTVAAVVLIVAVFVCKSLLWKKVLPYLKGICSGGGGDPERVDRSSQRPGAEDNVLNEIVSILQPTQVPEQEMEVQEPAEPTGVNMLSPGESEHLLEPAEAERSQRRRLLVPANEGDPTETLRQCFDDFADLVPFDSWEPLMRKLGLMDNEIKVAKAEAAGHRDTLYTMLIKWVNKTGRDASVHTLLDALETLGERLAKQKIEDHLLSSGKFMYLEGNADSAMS

Row | SMILES | activity [1] [%] | activity [2] [%]
1 | Cc1ccc(-c2nc(N/N=C/c3ccncc3)c3ccccc3n2)cc1 | 98 | 96.7
2 | CC1(C)N=C(N)N=C(N)N1c1ccc(OCC(=O)N2CCOCC2)cc1 | 62.7 | 87.2
3 | O=C(NCc1cccnc1)/C(=C\c1ccc(-c2ccc(Cl)c(Cl)c2)o1)S(=O)(=O)c1ccccc1 | 98.1 | 99.2
4 | C(/C=C/c1ccccn1)=C\c1ccccc1 | 7.58 | 14.6
5 | c1ccc(-c2ccc(-c3nc(-c4ccccn4)no3)cc2)cc1 | 94 | 93.2
6 | Oc1cccc(/C=N/Nc2cccc3cccnc23)c1 | 48.6 | 34.2
7 | Clc1ccc(CN2CCc3c([nH]c4ccccc34)C2)cc1Cl | -9.62 | -14.6
8 | CCC(=O)c1ccc(OCC(=O)OCC(=O)N2CCCc3ccccc32)cc1 | -9.15 | -14.8
9 | Cc1ccc(NC(=S)c2nc3ccccc3s2)cc1 | 30.7 | 33.8
10 | COc1ccc(S(=O)(=O)N2CCN(c3ccc4nnc(-c5ccccc5)n4n3)CC2)cc1 | 58 | 66.5
11 | CC(=O)Nc1nc2ccccc2n1CCOc1ccccc1 | 45.6 | 49.5
12 | Cc1ccc(N2Cc3ccccc3C2=O)cc1 | 64.7 | 59.3
13 | CCc1ccc(-c2cc3c(=O)n(CC(=O)NCCCN4CCC(Cc5ccccc5)CC4)nc(C)n3n2)cc1 | 55.9 | 71.5
14 | CCOc1ccccc1NC(=O)c1nc(S(=O)(=O)Cc2cccc(C)c2)ncc1Cl | 84.6 | 97.2
15 | CCOc1ccc2nc(N3C(=O)CNC3=S)sc2c1 | 65.2 | 60.6
16 | C#CCSc1nnc(-c2ccc(C)cc2)o1 | 97.6 | 93.2
17 | COc1ccc(-c2cc3cccc(OC)c3oc2=O)cc1 | 81.8 | 80.2
18 | Oc1ccc(-c2nc3ccccc3s2)cc1 | 47.5 | 47.9
19 | Cc1nc(-c2ccc(NC(=O)c3cccs3)cc2)cs1 | 83.1 | 83.7
20 | CCOC(=O)c1ccc(NC(=O)c2ccc(C)c(S(=O)(=O)N3CCOCC3)c2)cc1 | 79.3 | 69.1
21 | Cc1ccc(/C=N/Nc2ccc3ccccc3n2)o1 | 55.2 | 45.1
22 | COc1cc2c(cc1OC)C(c1ccccc1)N(C(=O)CCl)CC2 (stereo unspecified) | 98.3 | 92.4
23 | COC(=O)C12OCC34C(CC5C(C)=C(O)C(=O)CC5(C)C3C(O)C1O)OC(=O)C(OC(=O)C=C(C)C)C24 (stereo unspecified) | 91 | 96.2
24 | NC(=S)NN=C1c2cc(OCCN3CCOCC3)ccc2-c2ccc(OCCN3CCOCC3)cc21 | 99 | 99.5

Row | SMILES | activity [1] [%] | activity [2] [%]
25 | CC1CCCN(c2ncnc3c2cnn3-c2ccccc2)C1 (stereo unspecified) | 86.1 | 85.1
26 | CCOC(=O)c1nn(-c2ccc3c(c2)OCCO3)cc1O | 60 | 57
27 | Clc1ccc(/C=N/Nc2nnc(-c3ncc[nH]3)c3ccccc23)cc1 | 57 | 49.9
28 | Cc1nn(-c2ccccc2)c(Cl)c1/C=N/NC(=O)c1[nH]ncc1Br | 83.7 | 71.9
29 | CCOc1ccc(C(=O)N/N=C/c2ccccc2[N+](=O)[O-])cc1 | 68 | 62.8
30 | Cc1nc(NC(=O)c2cc3ccccc3o2)sc1C | 80.8 | 79.8
31 | Cc1cc(C)nc(NC(=O)/C=C/c2ccc3c(c2)OCO3)c1 | 70.2 | 75.5
32 | COCCNC(=O)c1c[nH]c2ccc(S(=O)(=O)N3CCc4ccccc43)cc2c1=O | 74.2 | 82.7
33 | O=C(NC(=S)N1CCc2ccccc21)c1ccccc1 | 65.3 | 72.6
34 | COc1ccc(NC(=O)c2ccc3c(c2)OCCO3)cc1OC | 51.8 | 51.2
35 | Nc1c(-c2cccs2)cnc2c(-c3ccc(F)cc3)cnn12 | 57.5 | 48.8
36 | Cc1nn(-c2ccccc2Cl)c(Cl)c1/C=N/Nc1cccc(C(=O)O)c1 | 68.9 | 62.9
37 | O=C(CCl)Nc1ccccc1C(=O)Nc1ccc2c(c1)OCO2 | 74.1 | 73.8
38 | CCN(CC(=O)N1CCc2ccccc2C1)S(=O)(=O)c1ccc2ccccc2c1 | 42.7 | 62.5
39 | CC(/C=N/NC(=O)c1ccco1)=C\c1ccccc1 | 73.5 | 71.2
40 | Cc1ccc(C(=O)Nc2nc3c(s2)CCCC3)o1 | 70.4 | 69.2
41 | Cc1cccc(NC(=O)c2onc3c2CCCC3)n1 | 85.6 | 89.4
42 | C#CCSc1nnc(CSc2nc3ccccc3s2)n1-c1ccccc1 | 95.3 | 94.8
43 | Cc1nc2ccc(-c3nc4cc(N)ccc4o3)cc2[nH]1 | 59.7 | 57.4
44 | COc1ccc(/C=C2\Oc3ccccc3C2=O)cc1 | 76.7 | 74.3
45 | COC(=O)c1nc(NC(=S)NC(=O)c2cccs2)sc1C | 53.8 | 37.9
46 | CC(C)(C)c1ccc(-c2noc(CCC(=O)N3CCOCC3)n2)cc1 | 66.5 | 64.2
47 | Cc1cc(C)nc(Nc2nc(-c3ccccc3)cs2)n1 | 72.5 | 71.3
48 | Cc1ccc(-n2nnc(-c3nccn3C)n2)cc1 | 74.7 | 77.1
